# Several values for one entry are separate records, joined by “and”; a condition that tells them apart may be missing. Identical values can stand only once. Records with an inconclusive call do not appear. A structure can be active in one record and inactive in another. Activity calls are given as the source filed them. The calls were made as follows: active = hit-call score of the fitted dose curve at least 0.9, where 1 is the maximum; inconclusive = response in the unintended direction; inactive = score below 0.9.
# Legend:
# [1] = biological target: human Matrix Metalloproteinase-3 (MMP3), MMP3 (gene 4314) (UniProt P08254); test: NVS_ENZ_hMMP3: NovaScreen (NVS) Enzymatic Assay for human Matrix Metalloproteinase-3 (MMP3) (AID 2283185)
# In short: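 Cell-free recombinant human MMP3 activity, fluorescence intensity read 1 h after dosing. Primary screen duplicate at 25 uM, actives retested in concentration series; loss of signal vs DMSO baseline.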
# [2] = biological target: human Mitogen- and Stress-activated Protein Kinase-1 (Msk1), RPS6KA5 (gene 9252) (UniProt O75582); test: NVS_ENZ_hMsk1: NovaScreen (NVS) Enzymatic Assay for human Mitogen- and Stress-activated Protein Kinase-1 (Msk1) (AID 2283187)
# In short: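 Recombinant kinase with fluorescent substrate; product separated by electrophoretic mobility shift, read 1 h after dosing. Screened in duplicate at 25 uM; hits (e.g. ≥30% inhibition) tested in concentration–response up to 50 uM. DMSO baseline.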
# [3] = biological target: human Phosphodiesterase 4A1 (PDE4A1), PDE4A (gene 5141) (UniProt P27815); test: NVS_ENZ_hPDE4A1: NovaScreen (NVS) Enzymatic Assay for human Phosphodiesterase 4A1 (PDE4A1) (AID 2283191)
# In short: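 Cell-free recombinant human PDE4A1 with fluorescent substrate; product separated by electrophoretic mobility shift, 1 h. Screened at 25 uM, then up to 50 uM in concentration-response; loss of signal fitted against DMSO.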
# [4] = biological target: cAMP-dependent protein kinase catalytic subunit alpha (Homo sapiens) (UniProt P17612); test: NVS_ENZ_hPKA: NovaScreen (NVS) Enzymatic Assay for human Protein Kinase A (PKA) (AID 2283192)
# In short: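 Recombinant human PKA with specific fluorescent substrate, product separated by electrophoretic mobility shift, read 1 h after dosing. Primary screen at 25 uM in duplicate; actives then run in concentration-response up to 50 uM, activity relative to DMSO.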
# [5] = biological target: human Phosphodiesterase 5 (PDE5), PDE5A (gene 8654) (UniProt O76074); test: NVS_ENZ_hPDE5: NovaScreen (NVS) Enzymatic Assay for human Phosphodiesterase 5 (PDE5) (AID 2283194)
# In short: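 Recombinant human PDE5 with specific substrate, read 1 h after dosing by fluorescence with electrophoretic mobility-shift separation of substrate and product. Initial single-concentration duplicate screen at 25 uM, actives followed in concentration series; loss of activity versus DMSO.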
# [6] = biological target: human Phosphodiesterase 10 (PDE10), PDE10A (gene 10846) (UniProt Q9Y233); test: NVS_ENZ_hPDE10: NovaScreen (NVS) Enzymatic Assay for human Phosphodiesterase 10 (PDE10) (AID 2283195)
# In short: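 Fluorescence/mobility-shift readout of PDE10A enzyme activity, taken 1 h post-dosing. Primary screen in duplicate at 25 uM; actives (e.g. ≥30% inhibition) retested as singleton concentration-response, top concentration 50 uM.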
# [7] = biological target: human Phosphoinositide 3-kinase alpha (PI3Ka), PIK3CA (gene 5290) (UniProt P42336); test: NVS_ENZ_hPI3Ka: NovaScreen (NVS) Enzymatic Assay for human Phosphoinositide 3-kinase alpha (PI3Ka) (AID 2283196)
# In short: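 Enzyme activity as fluorescence after mobility-shift separation of substrate and product, 1 h reaction, recombinant human PI3Kα; concentration-response to 50 uM max for chemicals passing a 25 uM duplicate screen.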
# [8] = biological target: human Protein Tyrosine Phosphatase Non-receptor Type 1 (PTPN1), PTPN1 (gene 5770) (UniProt P18031); test: NVS_ENZ_hPTPN1: NovaScreen (NVS) Enzymatic Assay for human Protein Tyrosine Phosphatase Non-receptor Type 1 (PTPN1) (AID 2283201)
# In short: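 Cell-free fluorogenic-substrate activity assay on recombinant enzyme, read 1.33 h after dosing by fluorescence and electrophoretic mobility shift; loss of signal vs DMSO baseline. Primary screen in duplicate at 25 uM, hits then run in concentration-response up to 50 uM.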
# [9] = biological target: Tyrosine-protein phosphatase non-receptor type 11 (Homo sapiens) (UniProt Q06124); test: NVS_ENZ_hPTPN11: NovaScreen (NVS) Enzymatic Assay for human Protein Tyrosine Phosphatase Non-receptor Type 11 (PTPN11) (AID 2283202)
# In short: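 Recombinant human PTPN11 activity on a fluorescent substrate, with substrate/product separated by electrophoretic mobility shift; read 0.5 h after dosing, loss of signal vs DMSO. Duplicate 25 uM screen, then concentration-response up to 50 uM.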
# [10] = biological target: Tyrosine-protein phosphatase non-receptor type 12 (Homo sapiens) (UniProt Q05209); test: NVS_ENZ_hPTPN12: NovaScreen (NVS) Enzymatic Assay for human Protein Tyrosine Phosphatase Non-receptor Type 12 (PTPN12) (AID 2283204)
# In short: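 Single-concentration duplicates (25 uM) preceded singleton concentration-response up to 50 uM for chemicals passing threshold. Cell-free recombinant PTPN12 activity was read 1.33 h after dosing via fluorescence after mobility-shift separation; loss of signal versus DMSO.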
# [11] = biological target: Tyrosine-protein phosphatase non-receptor type 13 (Homo sapiens) (UniProt Q12923); test: NVS_ENZ_hPTPN13: NovaScreen (NVS) Enzymatic Assay for human Protein Tyrosine Phosphatase Non-receptor Type 13 (PTPN13) (AID 2283205)
# In short: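 Cell-free assay of recombinant human PTPN13 with a fluorescent substrate, product separated by electrophoretic mobility shift and read 0.5 h after dosing. Primary screen at 25 uM in duplicate, then concentration-response up to 50 uM. Loss of signal fitted against DMSO.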
# [12] = biological target: Tyrosine-protein phosphatase non-receptor type 14 (Homo sapiens) (UniProt Q15678); test: NVS_ENZ_hPTPN14: NovaScreen (NVS) Enzymatic Assay for human Protein Tyrosine Phosphatase Non-receptor Type 14 (PTPN14) (AID 2283206)
# In short: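 Cell-free recombinant human PTPN14 with fluorescent substrate, read 0.5 h after dosing by fluorescence and electrophoretic mobility shift separating substrate from product. Primary screen at 25 uM in duplicate; hits run to 50 uM maximum; loss of signal versus DMSO.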
# [13] = biological target: human Protein Tyrosine Phosphatase Non-receptor Type 4 (PTPN4), PTPN4 (gene 5775) (UniProt P29074); test: NVS_ENZ_hPTPN4: NovaScreen (NVS) Enzymatic Assay for human Protein Tyrosine Phosphatase Non-receptor Type 4 (PTPN4) (AID 2283208)
# In short: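 Cell-free assay of PTPN4 expressed in Sf9 cells, using a fluorescent substrate with product separated by mobility shift; read 1.33 h after dosing. Single-point screen at 25 uM, then concentration-response up to 50 uM. Loss of signal relative to DMSO.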
# [14] = biological target: human Protein Tyrosine Phosphatase Non-receptor Type 9 (PTPN9), PTPN9 (gene 5780) (UniProt P43378); test: NVS_ENZ_hPTPN9: NovaScreen (NVS) Enzymatic Assay for human Protein Tyrosine Phosphatase Non-receptor Type 9 (PTPN9) (AID 2283209)
# In short: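 Sf9-expressed enzyme in a cell-free assay, fluorescence read 1.33 h after dosing with mobility-shift separation of substrate and product. Tested at 25 uM in duplicate, then up to 50 uM; signal loss versus DMSO.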
# [15] = biological target: human Protein Tyrosine Phosphatase Non-receptor Type 6 (PTPN6), PTPN6 (gene 5777) (UniProt P29350); test: NVS_ENZ_hPTPN6: NovaScreen (NVS) Enzymatic Assay for human Protein Tyrosine Phosphatase Non-receptor Type 6 (PTPN6) (AID 2283210)
# In short: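 Cell-free assay with recombinant PTPN6 expressed in SF9 cells, fluorescent substrate, product separated from substrate by electrophoretic mobility shift; read 1.33 hours after dosing. Primary screen in duplicate at 25 uM, actives retested in concentration series; DMSO baseline.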
# [16] = biological target: human Protein Tyrosine Phosphatase Receptor Type B (PTPRB), PTPRB (gene 5787) (UniProt P23467); test: NVS_ENZ_hPTPRB: NovaScreen (NVS) Enzymatic Assay for human Protein Tyrosine Phosphatase Receptor Type B (PTPRB) (AID 2283211)
# In short: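 Recombinant human PTPRB with a fluorescent substrate, product separated by electrophoretic mobility shift; read 1 h after dosing. Primary screen in duplicate at 25 uM; actives then retested in concentration series; loss of signal versus DMSO.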
# [17] = biological target: human Protein Tyrosine Phosphatase Receptor Type F (PTPRF), PTPRF (gene 5792) (UniProt P10586); test: NVS_ENZ_hPTPRF: NovaScreen (NVS) Enzymatic Assay for human Protein Tyrosine Phosphatase Receptor Type F (PTPRF) (AID 2283213)
# In short: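 Cell-free fluorescence enzyme assay with recombinant protein and substrate; product separated by electrophoretic mobility shift. Read 1 h after dosing, single 25 uM duplicate screen, then concentration-response up to 50 uM; loss of signal vs DMSO.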
# [18] = biological target: human Protein Phosphatase, Mg2+/Mn2+ Dependent 1A (PPM1A), PPM1A (gene 5494) (UniProt P35813); test: NVS_ENZ_hPPM1A: NovaScreen (NVS) Enzymatic Assay for human Protein Phosphatase, Mg2+/Mn2+ Dependent 1A (PPM1A) (AID 2283198)
# In short: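 Cell-free recombinant PPM1A phosphatase assay with fluorescent substrate, read 1 h after dosing by electrophoretic mobility shift. Chemicals screened in duplicate at 25 uM, then in concentration-response up to 50 uM; loss of activity versus DMSO.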
# [19] = biological target: Serine/threonine-protein phosphatase PP1-alpha catalytic subunit (Homo sapiens) (UniProt P62136); test: NVS_ENZ_hPPP1CA: NovaScreen (NVS) Enzymatic Assay for human Protein Phosphatase 1 Aatalytic subunit Alpha (PPP1CA) (AID 2283200)
# In short: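 Recombinant enzyme activity read by fluorescence with electrophoretic mobility shift separating substrate from product, 1.33 h after dosing; loss of signal vs DMSO baseline. Primary screen in duplicate at 25 uM; actives retested in concentration-response up to 50 uM.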
# [20] = biological target: human Matrix Metalloproteinase-9 (MMP9), MMP9 (gene 4318) (UniProt P14780); test: NVS_ENZ_hMMP9: NovaScreen (NVS) Enzymatic Assay for human Matrix Metalloproteinase-9 (MMP9) (AID 2283190);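 also: cell-free recombinant MMP9 protease activity read by fluorescent substrate signal; active means inhibition seen as loss of fluorescence signal versus DMSO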
# In short: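 Cell-free fluorescence-intensity enzyme activity assay using extracted protein, read 1 h after dosing. Loss of signal versus DMSO baseline indicates inhibition; primary screen in duplicate at 25 uM, actives followed up in concentration series.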
# Tyrosine-protein phosphatase non-receptor type 13 (Homo sapiens), sequence (Q12923 whole entry, looked up): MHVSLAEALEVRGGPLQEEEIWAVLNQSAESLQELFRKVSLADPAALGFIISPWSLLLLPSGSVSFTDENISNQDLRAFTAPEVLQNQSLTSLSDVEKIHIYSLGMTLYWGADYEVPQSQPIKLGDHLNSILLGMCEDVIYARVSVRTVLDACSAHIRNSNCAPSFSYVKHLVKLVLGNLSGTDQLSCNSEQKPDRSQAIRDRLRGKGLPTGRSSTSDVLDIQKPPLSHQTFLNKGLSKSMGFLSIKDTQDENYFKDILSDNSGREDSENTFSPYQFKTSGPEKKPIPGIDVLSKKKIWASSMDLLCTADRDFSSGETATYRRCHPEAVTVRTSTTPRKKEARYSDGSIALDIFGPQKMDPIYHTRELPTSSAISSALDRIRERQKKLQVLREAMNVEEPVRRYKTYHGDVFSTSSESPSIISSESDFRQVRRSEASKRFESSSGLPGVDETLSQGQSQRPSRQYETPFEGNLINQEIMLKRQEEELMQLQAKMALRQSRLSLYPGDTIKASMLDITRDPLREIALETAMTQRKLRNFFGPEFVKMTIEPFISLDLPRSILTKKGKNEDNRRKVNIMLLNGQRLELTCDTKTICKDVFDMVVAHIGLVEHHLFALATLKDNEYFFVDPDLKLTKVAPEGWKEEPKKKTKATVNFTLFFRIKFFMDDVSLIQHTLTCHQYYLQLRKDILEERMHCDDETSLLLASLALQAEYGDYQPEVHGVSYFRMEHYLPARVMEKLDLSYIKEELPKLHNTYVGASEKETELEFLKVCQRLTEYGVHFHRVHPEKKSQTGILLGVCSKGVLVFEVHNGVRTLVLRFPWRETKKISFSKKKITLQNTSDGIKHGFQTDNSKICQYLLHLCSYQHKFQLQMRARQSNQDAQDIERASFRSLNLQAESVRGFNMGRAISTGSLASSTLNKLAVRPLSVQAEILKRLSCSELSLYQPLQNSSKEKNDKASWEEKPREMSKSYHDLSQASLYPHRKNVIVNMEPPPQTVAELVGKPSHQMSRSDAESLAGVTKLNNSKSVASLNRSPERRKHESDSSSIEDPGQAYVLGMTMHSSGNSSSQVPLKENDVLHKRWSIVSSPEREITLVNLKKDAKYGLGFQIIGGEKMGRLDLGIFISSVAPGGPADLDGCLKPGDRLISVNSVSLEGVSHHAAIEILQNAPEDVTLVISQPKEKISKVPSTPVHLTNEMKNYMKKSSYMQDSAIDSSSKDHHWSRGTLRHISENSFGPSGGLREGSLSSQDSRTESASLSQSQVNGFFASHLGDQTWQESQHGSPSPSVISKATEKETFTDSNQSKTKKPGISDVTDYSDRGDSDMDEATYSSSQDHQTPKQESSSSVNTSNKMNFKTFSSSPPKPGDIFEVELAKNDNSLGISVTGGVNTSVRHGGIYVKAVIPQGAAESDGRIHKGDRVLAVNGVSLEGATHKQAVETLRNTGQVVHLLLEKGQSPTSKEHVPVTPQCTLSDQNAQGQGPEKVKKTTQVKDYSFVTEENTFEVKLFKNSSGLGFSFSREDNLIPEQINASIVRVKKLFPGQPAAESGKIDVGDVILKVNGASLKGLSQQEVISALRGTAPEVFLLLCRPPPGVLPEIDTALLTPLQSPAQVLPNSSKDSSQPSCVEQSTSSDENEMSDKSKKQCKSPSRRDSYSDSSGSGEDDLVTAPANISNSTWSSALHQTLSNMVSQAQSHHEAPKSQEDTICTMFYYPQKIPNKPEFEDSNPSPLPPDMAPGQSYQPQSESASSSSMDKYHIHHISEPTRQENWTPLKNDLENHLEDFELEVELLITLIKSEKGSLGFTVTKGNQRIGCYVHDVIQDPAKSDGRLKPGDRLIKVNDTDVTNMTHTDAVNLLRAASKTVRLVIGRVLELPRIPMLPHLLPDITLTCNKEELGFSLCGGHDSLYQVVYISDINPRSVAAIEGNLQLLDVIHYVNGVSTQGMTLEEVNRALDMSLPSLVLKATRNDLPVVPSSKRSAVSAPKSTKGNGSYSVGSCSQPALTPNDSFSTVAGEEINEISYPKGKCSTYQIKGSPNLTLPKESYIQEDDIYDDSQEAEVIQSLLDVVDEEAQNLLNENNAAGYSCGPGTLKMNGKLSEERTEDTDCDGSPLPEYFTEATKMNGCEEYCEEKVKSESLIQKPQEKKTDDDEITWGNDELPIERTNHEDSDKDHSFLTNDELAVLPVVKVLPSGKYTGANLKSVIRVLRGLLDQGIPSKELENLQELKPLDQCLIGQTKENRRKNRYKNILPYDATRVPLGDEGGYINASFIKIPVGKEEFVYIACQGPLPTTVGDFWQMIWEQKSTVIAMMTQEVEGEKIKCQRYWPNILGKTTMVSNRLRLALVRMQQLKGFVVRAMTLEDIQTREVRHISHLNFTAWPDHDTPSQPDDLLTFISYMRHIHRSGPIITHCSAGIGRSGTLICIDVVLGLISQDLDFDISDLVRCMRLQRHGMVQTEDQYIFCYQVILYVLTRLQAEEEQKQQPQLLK
# human Phosphoinositide 3-kinase alpha (PI3Ka), PIK3CA (gene 5290), sequence (P42336 whole entry, looked up): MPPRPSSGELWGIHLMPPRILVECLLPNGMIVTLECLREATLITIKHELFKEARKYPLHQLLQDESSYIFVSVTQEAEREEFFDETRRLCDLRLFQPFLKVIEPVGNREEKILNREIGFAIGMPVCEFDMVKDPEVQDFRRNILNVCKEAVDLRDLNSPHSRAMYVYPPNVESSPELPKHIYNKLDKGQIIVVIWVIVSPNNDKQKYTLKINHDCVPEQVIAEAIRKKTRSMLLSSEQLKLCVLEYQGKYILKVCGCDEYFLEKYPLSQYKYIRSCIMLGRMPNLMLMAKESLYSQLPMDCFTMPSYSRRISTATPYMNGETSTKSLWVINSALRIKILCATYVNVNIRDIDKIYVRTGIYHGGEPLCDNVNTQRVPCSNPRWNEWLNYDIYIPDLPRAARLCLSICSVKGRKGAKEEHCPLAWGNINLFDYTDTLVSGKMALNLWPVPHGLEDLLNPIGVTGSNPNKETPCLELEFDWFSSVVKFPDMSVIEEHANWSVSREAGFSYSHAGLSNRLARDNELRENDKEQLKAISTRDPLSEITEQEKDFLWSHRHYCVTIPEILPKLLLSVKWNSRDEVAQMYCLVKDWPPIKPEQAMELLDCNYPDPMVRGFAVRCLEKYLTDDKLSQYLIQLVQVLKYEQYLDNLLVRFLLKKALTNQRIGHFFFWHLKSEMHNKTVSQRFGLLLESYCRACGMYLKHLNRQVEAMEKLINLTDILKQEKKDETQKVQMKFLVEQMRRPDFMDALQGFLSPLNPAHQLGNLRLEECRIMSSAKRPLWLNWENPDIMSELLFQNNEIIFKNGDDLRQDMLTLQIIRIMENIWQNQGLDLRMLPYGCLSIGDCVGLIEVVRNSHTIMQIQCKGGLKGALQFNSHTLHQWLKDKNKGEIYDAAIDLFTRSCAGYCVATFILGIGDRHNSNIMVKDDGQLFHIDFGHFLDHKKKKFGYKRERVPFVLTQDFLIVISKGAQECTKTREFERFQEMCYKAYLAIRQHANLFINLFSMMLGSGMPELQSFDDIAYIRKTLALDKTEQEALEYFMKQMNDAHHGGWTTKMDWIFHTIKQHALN
# Serine/threonine-protein phosphatase PP1-alpha catalytic subunit (Homo sapiens), sequence (P62136 whole entry, looked up): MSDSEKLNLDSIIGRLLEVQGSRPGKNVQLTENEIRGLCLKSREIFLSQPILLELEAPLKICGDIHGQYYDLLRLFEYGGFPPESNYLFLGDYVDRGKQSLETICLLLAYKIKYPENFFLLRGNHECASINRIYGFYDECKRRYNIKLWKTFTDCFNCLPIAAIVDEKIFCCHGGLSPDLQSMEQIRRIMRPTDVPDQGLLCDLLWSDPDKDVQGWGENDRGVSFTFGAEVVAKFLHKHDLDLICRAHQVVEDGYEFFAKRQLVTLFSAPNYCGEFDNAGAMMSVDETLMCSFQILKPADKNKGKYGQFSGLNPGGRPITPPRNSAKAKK
# human Phosphodiesterase 4A1 (PDE4A1), PDE4A (gene 5141), sequence (P27815 whole entry, looked up): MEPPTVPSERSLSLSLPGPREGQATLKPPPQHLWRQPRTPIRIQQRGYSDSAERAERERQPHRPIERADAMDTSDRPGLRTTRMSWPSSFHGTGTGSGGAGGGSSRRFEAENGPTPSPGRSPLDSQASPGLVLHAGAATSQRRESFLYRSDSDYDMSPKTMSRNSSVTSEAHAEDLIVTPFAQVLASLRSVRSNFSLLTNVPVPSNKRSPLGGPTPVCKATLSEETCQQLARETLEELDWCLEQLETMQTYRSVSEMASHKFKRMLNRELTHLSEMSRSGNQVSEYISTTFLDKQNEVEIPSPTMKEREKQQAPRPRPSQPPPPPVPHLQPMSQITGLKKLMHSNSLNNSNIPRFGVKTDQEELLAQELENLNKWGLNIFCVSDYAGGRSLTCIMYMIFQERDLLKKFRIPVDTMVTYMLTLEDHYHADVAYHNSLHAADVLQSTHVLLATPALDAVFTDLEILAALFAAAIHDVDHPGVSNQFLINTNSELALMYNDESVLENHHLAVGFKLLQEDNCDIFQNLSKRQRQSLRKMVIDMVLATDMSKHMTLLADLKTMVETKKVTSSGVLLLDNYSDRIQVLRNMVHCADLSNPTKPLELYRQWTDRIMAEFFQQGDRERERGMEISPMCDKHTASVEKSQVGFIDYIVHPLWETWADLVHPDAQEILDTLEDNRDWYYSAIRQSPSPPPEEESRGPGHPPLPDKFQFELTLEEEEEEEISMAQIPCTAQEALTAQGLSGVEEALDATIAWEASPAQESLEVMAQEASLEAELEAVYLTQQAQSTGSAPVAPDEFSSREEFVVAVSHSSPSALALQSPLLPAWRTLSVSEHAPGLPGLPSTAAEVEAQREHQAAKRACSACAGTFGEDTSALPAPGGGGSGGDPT
smiles,measurement,setting,value
S=C(S)NCCNC(=S)S.[Mn+2].[S-]C([S-])=NCCN=C([S-])[S-].[Zn+2],AC50,[1],10.8 µM (active)
same,AC50,[2],1.45 µM (active) and 9.58 µM (active)
same,AC50,[3],3.82 µM (active) and 3.7 µM (active) and 10.6 µM (active)
same,AC50,[4],20.5 µM (active)
same,AC50,[5],12.5 µM (active) and 14.2 µM (active)
same,outcome,[5],inactive
same,AC50,[6],2.41 µM (active) and 17.6 µM (active)
same,AC50,[7],6.63 µM (active) and 14.6 µM (active)
same,outcome,[7],inactive
same,AC50,[8],830 nM (active) and 1.81 µM (active)
same,AC50,[9],463 nM (active) and 603 nM (active)
same,AC50,[10],486 nM (active) and 1.35 µM (active)
same,AC50,[11],3.5 µM (active) and 7.66 µM (active) and 4.12 µM (active)
same,AC50,[12],25 µM (active)
same,AC50,[13],183 nM (active) and 38.9 nM (active)
same,AC50,[14],419 nM (active) and 26.1 nM (active)
same,AC50,[15],3.57 µM (active) and 30.5 µM (active)
same,AC50,[16],22.4 nM (active) and 4.12 µM (active)
same,AC50,[17],1.38 µM (active) and 1.98 µM (active)
same,outcome,[17],inactive
CCCN(CCC)c1c([N+](=O)[O-])cc(C(F)(F)F)c(N)c1[N+](=O)[O-],outcome,[10],inactive
same,outcome,[13],inactive
same,AC50,[14],19.9 µM (active)
same,outcome,[15],inactive
CC(C)(c1ccc(O)cc1)c1ccc(O)cc1,outcome,[1],inactive
same,AC50,[7],25.4 µM (active)
same,outcome,[7],inactive
same,outcome,[18],inactive
same,outcome,[16],inactive
CCNc1nc(N)nc(Cl)n1,AC50,[3],25 µM (active)
same,outcome,[16],inactive
CC(=O)S[C@@H]1CC2=CC(=O)CC[C@]2(C)[C@H]2CC[C@@]3(C)[C@@H](CC[C@@]34CCC(=O)O4)[C@H]12,AC50,[6],14.4 µM (active)
O=C(c1ccc(O)cc1O)c1ccc(O)cc1O,AC50,[2],24.1 µM (active)
same,outcome,[4],inactive
same,AC50,[5],22 µM (active)
CCC(C)OC(=O)N1CCCCC1CCO (stereo not drawn),outcome,[6],inactive
same,outcome,[13],inactive
same,outcome,[14],inactive
O=C(O)C1(C(=O)Nc2ccc(Cl)cc2Cl)CC1,outcome,[1],inactive
same,outcome,[2],inactive
same,AC50,[3],24.2 µM (active)
same,AC50,[5],13 µM (active)
same,AC50,[6],34.9 µM (active)
same,AC50,[19],19.7 µM (active)
same,AC50,[8],3.82 µM (active)
same,AC50,[9],6.94 µM (active)
same,AC50,[10],25 µM (active)
same,AC50,[11],3.91 µM (active)
same,AC50,[13],3.23 µM (active)
same,AC50,[14],4.28 µM (active)
same,outcome,[17],inactive
CCCCOC(=O)[C@@H](C)Oc1ccc(Oc2ccc(C(F)(F)F)cn2)cc1,outcome,[1],inactive
C[C@]12CC[C@@H]3c4ccc(O)cc4C[C@@H](CCCCCCCCCS(=O)CCCC(F)(F)C(F)(F)F)[C@H]3[C@@H]1CC[C@@H]2O (stereo partly drawn),outcome,[1],inactive
CSC(=O)c1cccc2nnsc12,outcome,[3],inactive
same,outcome,[5],inactive
same,outcome,[13],inactive
Oc1ccc(C(c2ccc(O)cc2)C(Cl)(Cl)Cl)cc1,outcome,[20],inactive
same,AC50,[7],29.1 µM (active)
same,outcome,[9],inactive
c1ccc(Nc2ccccc2)cc1,outcome,[19],inactive
same,outcome,[13],inactive
O=C(Nc1ccc([N+](=O)[O-])cc1Cl)c1cc(Cl)ccc1O,outcome,[19],inactive
same,AC50,[11],18.7 µM (active)

# — PubChem BioAssay (EPA / NIEHS)
